Common to all, as to test: glycan array binding signal (z-score within array); higher = stronger binding
Common to all, as to conditions: glycan notation: IUPAC condensed, linker removed

Test [1] has as its target GlcNAc(b1-4)Gal(b1-4)GlcNAc. An outline of the steps:
(§1)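 Glycan array data were curated from 3228 arrays in the Consortium for Functional Glycomics database and kept only where the protein sequence was available. Glycan names were converted to IUPAC-condensed notation, and columns mapping to the same glycan were averaged. The binding signal is a within-array Z-score, averaged across arrays of the same protein sequence at different concentrations or buffers and across linkers. Negative Z-scores can be read as non-binding.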

Test [2] has as its target GlcNAc(b1-4)GlcNAc(b1-4)GlcNAc. A digest of the protocol:
as §1

The target in test [3] is GlcNAc(b1-6)Gal(b1-4)GlcNAc. A digest of the protocol: as §1
For another test, the target named is Man(a1-2)Man(a1-3)Man. A digest of the protocol: as §1
Test [4] addresses Man(a1-2)Man(a1-6)[Man(a1-3)]Man(a1-6)[Man(a1-2)Man(a1-2)Man(a1-3)]Man. A digest of the protocol: as §1
For test [5], the target named is Man(a1-3)[Man(a1-6)]Man(a1-6)[Man(a1-3)]Man. An outline of the steps:
as §1

For another test, the target named is MurNAc(b1-4)GlcNAc. An outline of the steps:
as §1

Test [6] has as its target Neu5Ac(a2-3)Gal(b1-4)GlcNAc(b1-2)[Neu5Ac(a2-3)Gal(b1-4)GlcNAc(b1-4)]Man(a1-3)[GlcNAc(b1-4)][Neu5Ac(a2-3)Gal(b1-4)GlcNAc(b1-4)Man(a1-6)]Man(b1-4)GlcNAc(b1-4)GlcNAc. A digest of the protocol: as §1
The target of test [7] is Neu5Ac(a2-3)Gal(b1-4)GlcNAc(b1-2)[Neu5Ac(a2-3)Gal(b1-4)GlcNAc(b1-6)]Man(a1-6)[Neu5Ac(a2-3)Gal(b1-4)GlcNAc(b1-2)Man(a1-3)]Man(b1-4)GlcNAc(b1-4)GlcNAc. An outline of the steps:
as §1

The target of test [8] is Neu5Ac(a2-3)Gal(b1-4)GlcNAc(b1-3)Gal(b1-4)GlcNAc(b1-3)Gal(b1-4)GlcNAc(b1-2)Man(a1-3)[Neu5Ac(a2-3)Gal(b1-4)GlcNAc(b1-3)Gal(b1-4)GlcNAc(b1-3)Gal(b1-4)GlcNAc(b1-2)Man(a1-6)]GalNAc. An outline of the steps:
as §1

Test [9] deals with Neu5Ac(a2-3)Gal(b1-4)GlcNAc(b1-3)[Neu5Ac(a2-3)Gal(b1-4)GlcNAc(b1-6)]GalNAc. A digest of the protocol: as §1
Test [10] concerns the target Neu5Ac(a2-3)Gal(b1-4)[Fuc(a1-3)]GlcNAc(b1-3)Gal(b1-4)[Fuc(a1-3)]GlcNAc(b1-3)Gal(b1-4)[Fuc(a1-3)]GlcNAc. A digest of the protocol:
as §1

Test [11] deals with Neu5Ac(a2-3)Gal(b1-4)[Fuc(a1-3)]GlcNAc(b1-3)GalNAc. An outline of the steps:
as §1

In test [12] the target is Neu5Ac(a2-3)[GalNAc(b1-4)]Gal(b1-4)GlcNAc. An outline of the steps: as §1
Test [13] deals with Neu5Ac(a2-6)Gal(b1-4)GlcNAc(b1-2)Man(a1-6)[GlcNAc(b1-2)Man(a1-3)]Man(b1-4)GlcNAc(b1-4)GlcNAc. A digest of the protocol:
as §1

The target in test [14] is Neu5Ac(a2-6)Gal(b1-4)GlcNAc(b1-3)Gal(b1-4)GlcNAc(b1-3)Gal(b1-4)GlcNAc(b1-2)Man(a1-3)[Neu5Ac(a2-6)Gal(b1-4)GlcNAc(b1-3)Gal(b1-4)GlcNAc(b1-3)Gal(b1-4)GlcNAc(b1-2)Man(a1-6)]GalNAc. An outline of the steps: as §1
In test [15] the target is Neu5Ac(a2-6)Gal(b1-4)GlcNAc(b1-3)Gal(b1-4)[Fuc(a1-3)]GlcNAc(b1-3)Gal(b1-4)[Fuc(a1-3)]GlcNAc. An outline of the steps:
as §1

The target of test [16] is Neu5Ac(a2-8)Neu5Ac(a2-3)Gal(b1-4)Glc. An outline of the steps: as §1
Test [17] addresses Neu5Gc(a2-3)Gal(b1-3)[Fuc(a1-4)]GlcNAc. A digest of the protocol: as §1
In test [18] the target is Neu5Gc(b2-6)Gal(b1-4)GlcNAc. An outline of the steps: as §1

One molecule from the supplement of paper PMC8728848 can be followed below.

This excerpt belongs to a sample that is enriched for the strongest signals.

B1: SP15308C-bot-338-23-338 (Bacteroides ovatus) (protein)
chain: DEWTDEQFKQLISFKTQPGGWGVTDVHVRYANSAKYTYNLPVLVSGSTDNTDDRLVSFSLRDDTLDILNFEKFGNRPELYFRELPQKYYSFPKELTIPAGQSHALLPIEFSLDGLDDSQKWALPLKVCEDANGTYAVNPRKYYRTAVLRPILFNEFSGRFSGSSLLGTMAGESDIKFSSTEIKLNVVTDSIVFFYAGQRTEDYEDRINYKVFLQFTGDKVDSKKDLYKMKIWAENEKLKFNSYSTPTYKVSSEMDATKTYLKHTYIVISDIDFDFVDYTSVPNYEIEYNMKGGLSVSRDLDTRKPDEDQGSDSKWW
As for B1, the “glycan array binding signal (z-score)” value was -0.205 in test [1]; -0.098 in test [2]; -0.182 in [3]; 0.722 in the test with Man(a1-2)Man(a1-3)Man; -0.109 in test [4]; 0.294 in test [5]. Further, the “glycan array binding signal (z-score)” value in the test with MurNAc(b1-4)GlcNAc was -0.64; in test [6], -0.025; in test [7], 0.382; in [8], 0.621; in test [9] it was -0.252; in [10] it was -0.739. In addition, the “glycan array binding signal (z-score)” value was 3.23 in test [11]; -0.753 in [12]; -0.62 in test [13]; 2.46 in test [14]; -0.639 in test [15]; -0.032 in test [16]. Moreover, the entries for the “glycan array binding signal (z-score)” value in test [17] and in test [18] were 0.492 and 0.812, respectively.
